How the values were obtained:
Test in all cases: DAPPL (digital affinity profiling via proximity ligation, sequencing); 10 mM Tris-HCl pH 7.5, 50 mM NaCl, 1 mM DTT, 4% glycerol, room temperature, 30 min; GST-TFs on glutathione beads, 16-mer random dsDNA library, 0.1% formaldehyde crosslink after washing; high values mean tight binding
Settings in all cases: protein: recombinant; tags: N-terminal GST; dsDNA, one strand shown
[1] = target: T1, ETV2 (Homo sapiens, UniProt O00321 1-342)
T1 sequence: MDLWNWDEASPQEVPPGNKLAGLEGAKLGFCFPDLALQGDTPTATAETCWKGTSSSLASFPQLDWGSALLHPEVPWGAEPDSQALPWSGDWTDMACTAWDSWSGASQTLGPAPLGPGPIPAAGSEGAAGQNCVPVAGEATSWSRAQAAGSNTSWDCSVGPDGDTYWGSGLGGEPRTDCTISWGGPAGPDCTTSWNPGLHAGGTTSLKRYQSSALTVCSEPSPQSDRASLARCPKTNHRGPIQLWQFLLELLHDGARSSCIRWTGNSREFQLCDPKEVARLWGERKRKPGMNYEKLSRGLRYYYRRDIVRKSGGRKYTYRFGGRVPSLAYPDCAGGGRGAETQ
Summary of the method: (§1)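 A tag-only sample was pooled with DNA-barcoded human transcription factors that had been expressed in yeast as GST fusions and captured on glutathione beads. The pools were incubated for 30 min at room temperature with 200 nmole of a random double-stranded 16-mer DNA library in Tris/NaCl/DTT/glycerol buffer, then washed, crosslinked with 0.1% formaldehyde, proximity-ligated (BsaI/T4 ligase, 1 h, 37 °C), PCR-amplified and sequenced on an Illumina NextSeq500. Binding signal is each hexamer's read frequency for a factor divided by its frequency for the tag-only sample.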

[2] = target: T2, ELF3 (Homo sapiens, UniProt P78545 1-371)
T2 sequence: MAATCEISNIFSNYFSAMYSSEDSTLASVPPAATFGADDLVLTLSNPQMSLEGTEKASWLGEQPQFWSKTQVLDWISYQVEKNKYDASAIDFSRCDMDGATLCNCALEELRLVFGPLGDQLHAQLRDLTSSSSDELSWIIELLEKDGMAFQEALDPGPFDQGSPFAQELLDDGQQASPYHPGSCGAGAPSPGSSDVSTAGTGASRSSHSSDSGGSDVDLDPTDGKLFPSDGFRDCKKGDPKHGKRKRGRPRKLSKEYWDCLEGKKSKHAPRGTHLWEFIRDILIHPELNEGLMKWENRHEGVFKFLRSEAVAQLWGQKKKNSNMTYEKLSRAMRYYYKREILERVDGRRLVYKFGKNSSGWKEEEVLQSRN
Summary of the method: as §1

[3] = target: ETV1 (Homo sapiens, UniProt P50549 1-477)
Summary of the method: as §1

[4] = target: T3, ERF (Homo sapiens, UniProt P50548 1-548)
T3 sequence: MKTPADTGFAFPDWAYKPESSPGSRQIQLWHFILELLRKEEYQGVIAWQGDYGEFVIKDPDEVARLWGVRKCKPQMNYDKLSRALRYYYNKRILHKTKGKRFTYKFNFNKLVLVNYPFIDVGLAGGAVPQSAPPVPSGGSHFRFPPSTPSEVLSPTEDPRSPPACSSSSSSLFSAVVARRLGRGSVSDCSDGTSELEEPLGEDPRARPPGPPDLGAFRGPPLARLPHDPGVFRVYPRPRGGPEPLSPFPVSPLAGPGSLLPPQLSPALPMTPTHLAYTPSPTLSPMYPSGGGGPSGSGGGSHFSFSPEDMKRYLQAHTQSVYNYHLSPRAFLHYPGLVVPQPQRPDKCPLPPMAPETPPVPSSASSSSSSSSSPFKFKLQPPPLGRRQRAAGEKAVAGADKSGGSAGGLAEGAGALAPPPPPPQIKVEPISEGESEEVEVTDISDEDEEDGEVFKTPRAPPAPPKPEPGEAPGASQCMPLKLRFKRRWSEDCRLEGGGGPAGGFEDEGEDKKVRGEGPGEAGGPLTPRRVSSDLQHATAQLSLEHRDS
Summary of the method: as §1

[5] = target: T4, ETV3L (Homo sapiens, UniProt Q6ZN32 1-361)
T4 sequence: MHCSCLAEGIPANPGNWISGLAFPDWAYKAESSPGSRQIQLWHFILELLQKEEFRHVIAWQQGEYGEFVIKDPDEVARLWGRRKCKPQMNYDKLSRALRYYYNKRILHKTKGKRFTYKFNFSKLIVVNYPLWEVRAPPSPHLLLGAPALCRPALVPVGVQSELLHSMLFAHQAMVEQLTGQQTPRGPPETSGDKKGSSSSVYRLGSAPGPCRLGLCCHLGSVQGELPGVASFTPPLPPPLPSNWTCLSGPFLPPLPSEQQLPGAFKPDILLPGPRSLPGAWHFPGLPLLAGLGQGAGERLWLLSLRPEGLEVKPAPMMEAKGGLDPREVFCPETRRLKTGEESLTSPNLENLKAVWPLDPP
Summary of the method: as §1

[6] = target: T5, ETS2 (Homo sapiens, UniProt P15036 1-469)
T5 sequence: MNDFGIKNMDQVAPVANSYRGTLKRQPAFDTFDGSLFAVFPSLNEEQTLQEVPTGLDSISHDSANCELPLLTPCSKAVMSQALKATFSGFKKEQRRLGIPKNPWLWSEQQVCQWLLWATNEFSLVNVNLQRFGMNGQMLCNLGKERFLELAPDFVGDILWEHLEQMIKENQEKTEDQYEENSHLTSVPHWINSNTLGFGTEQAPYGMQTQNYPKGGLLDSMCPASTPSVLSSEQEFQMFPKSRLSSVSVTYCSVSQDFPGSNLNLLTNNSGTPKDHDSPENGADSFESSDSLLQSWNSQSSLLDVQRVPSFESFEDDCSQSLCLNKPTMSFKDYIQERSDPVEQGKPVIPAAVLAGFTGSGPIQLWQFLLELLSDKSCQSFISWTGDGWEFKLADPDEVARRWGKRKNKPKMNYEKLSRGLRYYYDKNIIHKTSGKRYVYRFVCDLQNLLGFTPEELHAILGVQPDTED
Summary of the method: as §1

[7] = target: T6, SPDEF (Homo sapiens, UniProt O95238 1-335)
T6 sequence: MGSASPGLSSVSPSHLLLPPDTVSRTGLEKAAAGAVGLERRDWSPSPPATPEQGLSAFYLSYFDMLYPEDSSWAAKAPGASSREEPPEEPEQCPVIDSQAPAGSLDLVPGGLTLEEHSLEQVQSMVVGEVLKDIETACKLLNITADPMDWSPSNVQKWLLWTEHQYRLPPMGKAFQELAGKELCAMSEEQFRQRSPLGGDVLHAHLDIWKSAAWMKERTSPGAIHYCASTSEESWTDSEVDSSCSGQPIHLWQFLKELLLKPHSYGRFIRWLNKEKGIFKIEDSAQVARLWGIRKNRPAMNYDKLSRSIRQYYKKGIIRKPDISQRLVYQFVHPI
Summary of the method: as §1

[8] = target: T7, ETV7 (Homo sapiens, UniProt Q9Y603 1-341)
T7 sequence: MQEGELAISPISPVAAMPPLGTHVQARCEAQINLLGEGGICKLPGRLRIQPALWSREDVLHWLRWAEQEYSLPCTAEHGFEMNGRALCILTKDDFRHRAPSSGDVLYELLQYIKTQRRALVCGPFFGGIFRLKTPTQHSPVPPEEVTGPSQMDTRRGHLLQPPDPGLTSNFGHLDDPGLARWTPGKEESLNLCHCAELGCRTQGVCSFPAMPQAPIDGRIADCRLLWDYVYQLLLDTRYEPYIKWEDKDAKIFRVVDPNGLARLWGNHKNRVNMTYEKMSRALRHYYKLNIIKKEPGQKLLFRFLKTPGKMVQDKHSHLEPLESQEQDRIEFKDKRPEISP
Summary of the method: as §1

[9] = target: T8, ETV3 (Homo sapiens, UniProt P41162-2 1-143)
T8 sequence: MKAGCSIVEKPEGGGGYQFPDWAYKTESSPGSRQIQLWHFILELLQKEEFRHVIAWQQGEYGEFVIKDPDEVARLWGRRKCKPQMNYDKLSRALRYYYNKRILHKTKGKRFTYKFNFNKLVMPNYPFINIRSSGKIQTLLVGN
Summary of the method: as §1

[10] = target: ETV6 (Homo sapiens, UniProt P41212 1-452)
Summary of the method: as §1

Sequence of ETV6 (P41212 whole entry): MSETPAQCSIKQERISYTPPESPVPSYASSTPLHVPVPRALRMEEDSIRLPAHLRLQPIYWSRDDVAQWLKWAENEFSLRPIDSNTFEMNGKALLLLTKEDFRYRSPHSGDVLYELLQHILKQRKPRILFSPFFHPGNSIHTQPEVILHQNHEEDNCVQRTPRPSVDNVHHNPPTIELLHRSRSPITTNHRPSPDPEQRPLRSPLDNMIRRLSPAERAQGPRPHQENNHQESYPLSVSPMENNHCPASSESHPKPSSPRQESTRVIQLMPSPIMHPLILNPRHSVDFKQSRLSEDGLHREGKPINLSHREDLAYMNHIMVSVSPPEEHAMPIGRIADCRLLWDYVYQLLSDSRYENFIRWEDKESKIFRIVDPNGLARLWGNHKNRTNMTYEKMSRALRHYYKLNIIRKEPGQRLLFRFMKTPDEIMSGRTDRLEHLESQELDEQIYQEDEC
Sequence of ETV1 (P50549 whole entry): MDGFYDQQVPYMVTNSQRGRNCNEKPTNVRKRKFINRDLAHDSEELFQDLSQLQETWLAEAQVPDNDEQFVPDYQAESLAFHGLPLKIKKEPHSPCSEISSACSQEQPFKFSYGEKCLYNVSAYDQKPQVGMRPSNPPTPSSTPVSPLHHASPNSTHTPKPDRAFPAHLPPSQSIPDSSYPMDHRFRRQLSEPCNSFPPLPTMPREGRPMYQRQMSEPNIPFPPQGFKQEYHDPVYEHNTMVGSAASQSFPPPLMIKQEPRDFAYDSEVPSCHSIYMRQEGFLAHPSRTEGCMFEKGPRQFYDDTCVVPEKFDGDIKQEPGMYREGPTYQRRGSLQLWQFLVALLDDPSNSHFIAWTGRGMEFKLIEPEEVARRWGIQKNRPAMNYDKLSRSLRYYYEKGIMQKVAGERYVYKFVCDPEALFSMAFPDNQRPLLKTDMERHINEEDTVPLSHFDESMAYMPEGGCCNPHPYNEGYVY

Sequence: CGTAAA
- binding signal [1]: 1.21 fold enrichment (6-mer frequency, TF over GST control)
- binding signal [2]: 1.12 fold enrichment (6-mer frequency, TF over GST control)
- binding signal [3]: 1 fold enrichment (6-mer frequency, TF over GST control)
- binding signal [4]: 1.09 fold enrichment (6-mer frequency, TF over GST control)
- binding signal [5]: 1.09 fold enrichment (6-mer frequency, TF over GST control)
- binding signal [6]: 1.14 fold enrichment (6-mer frequency, TF over GST control)
- binding signal [7]: 1.09 fold enrichment (6-mer frequency, TF over GST control)
- binding signal [8]: 1.08 fold enrichment (6-mer frequency, TF over GST control)
- binding signal [9]: 1.14 fold enrichment (6-mer frequency, TF over GST control)
- binding signal [10]: 1.17 fold enrichment (6-mer frequency, TF over GST control)

— PMC7862700, “An all-to-all approach to the identification of sequence-specific readers for epigenetic DNA modifications on cytosine”
